Assay results from ChEMBL document CHEMBL3433997, “St. Jude Leishmania screening dataset” (2016).

Tests used:
Assay type in all cases: functional
[1] = biological target: Solute carrier family 2, facilitated glucose transporter member 1 (Homo sapiens) (UniProt P11166); assay: ST_JUDE_LEISH: Cytotoxicity at 2uM final concentration against transgenic Leishmania Mexicana promastigotes LmGLUT1 that are glucose transport deficient and complemented with the human glucose transporter GLUT1. Activity is measured by DNA content using SYBR green in vitro
[2] = biological target: Hexose transporter 1 (Plasmodium falciparum) (UniProt O97467); assay: ST_JUDE_LEISH: Cytotoxicity at 2uM final concentration against transgenic Leishmania Mexicana promastigotes LmPfHT that are glucose transport deficient and complemented with the Plasmodium falciparum hexose transporter. Activity is measured by DNA content using SYBR green in vitro
[3] = biological target: Glucose transporter (Leishmania mexicana) (UniProt O61059); assay: ST_JUDE_LEISH: Cytotoxicity at 2uM final concentration against transgenic Leishmania Mexicana promastigotes LmGT2 that are glucose transport deficient and complemented with the L. Mexicana glucose transporter 2. Activity is measured by DNA content using SYBR green in vitro

Chain of Solute carrier family 2, facilitated glucose transporter member 1 (Homo sapiens) (P11166 whole entry): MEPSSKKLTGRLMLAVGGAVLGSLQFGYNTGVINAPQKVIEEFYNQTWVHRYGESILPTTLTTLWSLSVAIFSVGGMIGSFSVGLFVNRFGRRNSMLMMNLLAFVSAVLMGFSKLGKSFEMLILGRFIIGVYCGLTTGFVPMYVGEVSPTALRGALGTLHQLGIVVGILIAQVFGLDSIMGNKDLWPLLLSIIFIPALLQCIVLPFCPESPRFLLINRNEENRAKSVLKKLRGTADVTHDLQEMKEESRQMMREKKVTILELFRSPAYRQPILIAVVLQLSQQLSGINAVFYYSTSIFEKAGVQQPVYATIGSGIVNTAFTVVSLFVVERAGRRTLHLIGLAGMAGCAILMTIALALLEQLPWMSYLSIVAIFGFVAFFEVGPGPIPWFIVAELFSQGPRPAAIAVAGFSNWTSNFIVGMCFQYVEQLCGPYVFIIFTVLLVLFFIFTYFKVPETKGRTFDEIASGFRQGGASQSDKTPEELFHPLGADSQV

| SMILES | inhibition [1] [%] | inhibition [2] [%] | inhibition [3] [%] |
| --- | --- | --- | --- |
| CCOc1cc[nH]c(=O)n1 | -0.65 | 2.36 | -0.68 |
| NC(=O)C1CCN(Cc2ccc(-c3ccc(-c4nc5cc(C(F)(F)F)ccc5[nH]4)cc3)cc2)CC1 | 4.65 | 2.32 | 3.93 |
| O=C(NC1CCN(c2ccnc3cc(Cl)ccc23)C1)c1ccc(F)cc1F (stereo unspecified) | 1.51 | 5.62 | 2.89 |
| CCOc1cc(C2C(C(=O)OC(C)C)=C(C)NC3=C2C(=O)CC(c2ccc(Cl)cc2)C3)ccc1OC(C)=O (stereo unspecified) | 6.58 | 6.64 | 6.55 |
| COc1cc(C(=O)NC2CC(C)(C)N(C)C(C)(C)C2)ccc1-c1cc2cc(Cl)c(Cl)cc2[nH]1 | 1.97 | -1.54 | 2.48 |
| N#Cc1ccc(N2CCN(Cc3cccc(-c4ccc(-c5nc6ccccc6[nH]5)cc4)c3)CC2)nc1 | 6.09 | 3.68 | -0.67 |
| N#Cc1ccc(N/C(=N\c2ccc(-c3ccccc3)cc2)NCCc2c[nH]c3ccccc23)c(O)c1 | 9.42 | 8.49 | 8.99 |
| O=S(=O)(NCCN1CCCC1)c1ccc(-c2cccc(CNCCc3cccs3)c2)cc1 | 5.24 | 5.07 | 3.91 |
| Cc1nc(C)c(-c2ccc(Oc3ccc(Cl)c(Cl)c3)cc2)c(O)c1Br | 0.19 | 0.11 | 0.06 |
| Cc1cc(F)ccc1[C@H]1CNCCN1C(=O)N(C)C(C)(C)c1cc(C(F)(F)F)cc(C(F)(F)F)c1 | -0.57 | -1.23 | -1.4 |
| CN1CCC(C(=O)Nc2ccc(-c3ccc(-c4nc5cc(C(F)(F)F)ccc5[nH]4)s3)cc2)CC1 | -0.08 | 0.49 | -0.16 |
| Cc1cc2c(cc1C(F)(F)F)N(C(=O)Nc1cc(OCCN(C(C)C)C(C)C)cc(C(F)(F)F)c1)CC2 | 10.4 | 9.23 | 6.19 |
| COc1ccc2nc3cc(Cl)ccc3c(NCc3ccccc3)c2c1 | 2.39 | 2.92 | -0.49 |
| CO/C(=C/C=C/c1cc2cc(Cl)c(Cl)cc2[nH]1)C(=O)NC1CC(C)(C)N(C)C(C)(C)C1 | 2.45 | 0.74 | -0.41 |
| O=C(/C=C/c1ccc(-c2nc3ccc(Cl)cc3[nH]2)cc1)NC1CCN(Cc2ccccc2)CC1 | 1.24 | 1.66 | 3.7 |
| CC[C@H](NC(=O)c1c(CCCN2CCN(c3ccccc3)CC2)c(-c2ccccc2)nc2cc(O)ccc12)c1ccccc1 | 7.88 | 6.19 | 10.9 |

| SMILES | inhibition [1] [%] | inhibition [2] [%] | inhibition [3] [%] |
| --- | --- | --- | --- |
| O=C(Nc1ccc(OC2CCN(Cc3ccc(F)cc3)C2)c(Cl)c1)c1ccsc1 (stereo unspecified) | 4.02 | 3.33 | 1.2 |
| CC[C@H](C)[C@H](NC(=O)[C@H](CC1CCCCC1)[C@H](CC)N(O)C=O)C(=O)Nc1ccccn1 | 8.41 | 8.39 | 8.25 |
| Cc1cccc2nc(-c3ccc(-c4cccc(CNCCCN5CCCC5=O)c4)s3)[nH]c12 | 3.74 | 2.33 | 2.91 |
| Cc1ccc(-n2c(=O)c3cccnc3n2CC(=O)Nc2cccc(C)c2C)cc1 | 8.07 | 5.98 | 7.74 |
| CCCCc1ccc(-c2ccc3[nH]c(C)c(Br)c(=O)c3c2)cc1 | 3.02 | 3.88 | 2.44 |
| Nc1ccncc1C(=O)NCCCCN1CCN(c2nsc3ccccc23)CC1 | -0.32 | 0.47 | -1.16 |
| COc1ccc2c(N/N=C/c3cccc([N+](=O)[O-])c3)ccnc2c1 | -2.24 | -3.16 | -0.29 |
| O=C(NCc1cccs1)[C@H](Cc1ccccc1)Nc1ccnc(NCCc2ccccc2)n1 | -0.12 | -1.06 | -0.38 |
| C[C@@H](COc1ccc(-c2ccccc2)cc1)CON1C(N)=NC(N)=NC1(C)C | 69.6 | 76.5 | 50.3 |
| c1cc(CN2CCN(c3ccncc3)CC2)cc(-c2ccc(-c3nc4ccccc4[nH]3)cc2)c1 | 8.29 | 5.17 | 2.65 |
| Cc1ccc(Nc2nccc(NCC(O)c3cccc(C(F)(F)F)c3)n2)cc1 (stereo unspecified) | 4.66 | 4 | 0.81 |
| CCC1(C)N=C(N)N=C(N)N1c1ccccc1 (stereo unspecified) | -3.49 | 0 | -3.1 |
| CCCCOC(=O)NCCCC[C@H](NC(=O)OC(C)(C)C)C(=O)N[C@H](C(=O)OC(c1ccccc1)c1ccccc1)[C@H]1O[C@@H](n2ccc(=O)[nH]c2=O)[C@@H]2OC(C)(C)O[C@@H]21 | 0.88 | 0.71 | 0.44 |
| CCCCCN1CCC(NS(=O)(=O)c2cccc(C(=O)Nc3cccc(C(F)(F)F)c3)c2)C1 (stereo unspecified) | 1.68 | 1.1 | 4.07 |
| CCCCCCCc1c2c(C)c(C(=O)OCC)nc-2cc2n1CC(C)=C2C | 3.56 | 2.2 | 3.09 |
| O=C(NCCCCN1CCC(c2ccc3c(c2OCC2CC2)CCCC3)CC1)c1ccc(NC(=O)c2ccc(Cl)cc2)cc1 | 7.74 | 6.44 | 8.96 |
